Bioassay records (PubChem BioAssay)
HCV inh = blocks hepatitis C virus. Huh7.5.1 HCVcc-Cre infection, luciferase reporter, 44 h. AID 651820. Potency, µM (doses to about 41.8 µM), inactives show top-dose activity change, negative = inhibition, actives largely listed as inhibitors. 3.4% of 340,000 active; further: potency means the concentration at half of the fitted maximal effect
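1,000 cells/well; 4 h culture; + compound; + HCVcc-Cre (~0.5 moi); 44 h; luciferase substrate, RT 15 min; read 15 sec.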
FMDV antiviral = blocks foot and mouth disease virus; FMDV antiviral cell-based qHTS; Potency, µM (titrated, usually from 57.9 µM), without a hit: at the top dose activity change, negative = inhibition, most hits filed as inhibitors; 1.2% of 410,000 active; calls by dose curve; tested in HEK293T cells; further: read-out not given here; potency means the concentration at half of the fitted maximal effect; nearly all actives have a fitted effect of over 45% in size
AmpC inh detg = AmpC beta-lactamase inhibition with detergent present | AmpC hydrolysis of nitrocefin, absorbance 480 nm, 0.01% Triton | P00811 | Potency, µM (titrated, usually from 114 µM), for the others: at the top dose activity change, negative = inhibition, usual class: inhibitors | 0.041% of 370,000 active;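 further: potency means the concentration at half of the fitted maximal effect; 0% = no-compound wells and -100% = no-enzyme wells; nearly all actives have a fitted effect of over 25% in size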
Target sequence (P00811 whole entry, looked up): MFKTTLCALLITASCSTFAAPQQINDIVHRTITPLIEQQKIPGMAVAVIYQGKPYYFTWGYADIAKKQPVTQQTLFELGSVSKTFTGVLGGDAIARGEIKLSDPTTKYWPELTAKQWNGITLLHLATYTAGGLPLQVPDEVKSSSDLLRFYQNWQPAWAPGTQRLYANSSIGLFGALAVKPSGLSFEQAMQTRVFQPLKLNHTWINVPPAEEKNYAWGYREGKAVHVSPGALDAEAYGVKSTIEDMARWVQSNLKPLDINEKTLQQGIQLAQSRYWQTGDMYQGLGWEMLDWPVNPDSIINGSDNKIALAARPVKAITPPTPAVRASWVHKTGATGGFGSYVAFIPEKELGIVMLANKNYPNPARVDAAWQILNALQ
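AmpC (5.3 nM in the dispensed reagent) in 20 mM phosphate pH 7.0 with 0.01% (detergent screen) or 0.0001% Triton X-100 was preincubated with compounds for 15 min at room temperature. Nitrocefin was then added from an 800 uM solution, and hydrolysis was followed at 480 nm.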
HCMV antiviral = blocks human cytomegalovirus replication; activity change, negative = inhibition, % at 57.5 µM; 4.5% of 410,000 active; HFF cells, HCMV-luciferase reporter, 72 h; stronger effect = lower value; AID 1259415; in the data active means activity change below about -60%; inconclusive means no clear call, values can overlap the other calls; inactive means above about -39%
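Two compound doses tested in HFFs infected with HCMV-luciferase, MOI 1 PFU/cell, 72 h at 37C. Lysate luminescence read with OneGlo; data normalized against buffer-only and 10uM Salinomycin inhibitor controls.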
AmpC no deterg = inhibitors of E. coli AmpC beta-lactamase without detergent; AID 485341; AmpC nitrocefin hydrolysis, absorbance 480 nm, 0.0001% Triton; Potency, µM (doses to about 57.1 µM), for the others: at the highest dose activity change, negative = inhibition, hits mostly inhibitors; 0.52% of 330,000 active; P00811;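 further: potency means the concentration at half of the fitted maximal effect; plate controls were no compound for no effect and no enzyme for full effect; nearly all actives have a fitted effect of over 20% in size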
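20 mM phosphate pH 7.0 + 0.01% (detergent screen) or 0.0001% Triton X-100; 5.3 nM AmpC reagent; cpd preinc 15 min RT; nitrocefin (800 uM stock) to start; A480 q20 s × 4 min; Activity was normalised to no-enzyme and no-compound control wells.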
* hit, by the source's call; ? = inconclusive; nt = no result shown. Shown are actives, neighbours in structure and some others; about 7.3% of the full set was active somewhere. Unless noted, the call rests on the fitted dose curve; in most records, active means well fitted curve in the direction sought with a large enough effect; inconclusive means small, poorly fitted or top-dose-only effect, or another doubt; inactive means no such curve, though single readings can be large; an effect the other way counts as inactive or inconclusive. Unless noted, on the % scale 0 is the no-effect control and ±100 the full control effect.

SMILES	HCV inh	FMDV antiviral	AmpC inh detg	HCMV antiviral	AmpC no deterg
Cc1ccc(C(=O)NNC(=O)c2ccoc2C)s1	-8%	44%	2%	-98*	-16%
CCCCC(=O)N[C@H]1CC[C@@]23CCCN2C(=O)CCC[C@H]3[C@H]1Cc1ccccc1	nt	nt	nt	-4	nt
COc1ccc(Oc2ncc3nc(C)c(=O)n(Cc4cccc(OC)c4)c3n2)cc1	nt	-11%	nt	nt	nt
Cc1c(Cl)cccc1NC(=S)NC(=O)c1cncc(Br)c1	6%	-8%	nt	-65*	nt
COc1ccc(-n2nc(C(=O)O)c(=O)n(C)c2=O)cc1	nt	-16%	2%	-6	nt
CC(C)(C)c1ccc(C(=O)NCC(c2cccs2)S(=O)(=O)c2cccs2)cc1 (stereo not drawn)	nt	0%	11%	-34	nt
Cc1ccccc1NC(=S)NC(=O)c1cncc(Br)c1	-5%	-11%	1%	-11	-18%
N#Cc1cccc(N=Cc2c(O)ccc3ccccc23)c1	-25%	-24%	-10%	-61*	-26%
Cc1ccc(-c2onc(C)c2C)cc1S(=O)(=O)NC1CCC(C)CC1 (stereo not drawn)	nt	19%	4%	-67*	nt
COCc1cc(C2SCC(=O)Nc3c2c(=O)[nH]n3C(C)C)ccc1OC (stereo not drawn)	5.6µM*	-8%	2%	12	-24%
CCOc1ccc(OCC)c(NS(=O)(=O)c2c(C(=O)N3CCCCCC3)c(C)n(C)c2C)c1	nt	58%	-6%	-1	nt
O=C(c1ccc(Cn2cc(Br)cn2)o1)n1cccn1	6%	-22%	2%	-12	0.5µM*
CC(C)Cc1nn2c(=O)cc(COC(=O)c3ccc(NC(=O)CCc4ccccc4)cc3)nc2s1	nt	11%	0%	-20	nt
CCC(C)NCCOCCOc1ccc(Cl)cc1Br (stereo not drawn)	35µM*	-10%	-6%	-23	26%
CC(C)(C)NC(=S)NNC(=O)c1cccc(Br)c1	6%	22%	4%	0	-25%
CC1CN(CC(=O)c2ccccc2Cl)CC(C)O1 (stereo not drawn)	8%	6%	-9%	-61*	-12%
COc1ccc(-n2nnnc2SCC(=O)N2CCCC2=O)cc1	11%	-5%	-1%	-7	-9%
CC1CCCCN1C(=O)CSc1nc(-c2ccccc2)no1 (stereo not drawn)	nt	51%	3%	27	nt
CC(C)(C)NCCOCCOc1ccccc1-c1ccccc1	-21%	-7%	3%	-10	32%
N#CCCn1cc(C(=O)Nc2ccc([N+](=O)[O-])cc2)c(-c2ccc3c(c2)OCCO3)n1	-13%	26%	16%	-67*	-36%
C=C(Cl)COc1ccc2c(CCCC)cc(=O)oc2c1	?	-14%	-14%	-10	-27%
CCCCN(C)CCN1C(=O)C2C(C(=O)Nc3ccc(OC)cc3)C3C=CC2(O3)C1C(=O)NC1CCCCC1 (stereo not drawn)	-10%	-8%	-3%	2	18%
NC(=O)NC(=O)Nc1ccccc1Cl	-6%	23%	-3%	-1	-16%
O=C(CCl)Nc1ccc(N=Nc2ccccc2)cc1	-27%	-12%	4%	34	-25%
CN(CC(O)COc1ccc(OCC(O)CN(C)C2CCCCC2)cc1)C1CCCCC1 (stereo not drawn)	16µM*	-1%	-13%	?	nt
NC(c1csc(NC(=O)Nc2ccc(OC(F)(F)F)cc2)n1)C1CCCCC1 (stereo not drawn)	nt	?	nt	-2	nt
O=S(=O)(NCC1CCCO1)c1ccc(Cl)c2ccccc12 (stereo not drawn)	nt	83%	nt	-84*	nt
CCc1ccc(S(=O)(=O)/N=C2/C=C(Sc3ncn[nH]3)C(=O)c3ccccc32)cc1	2.8µM*	32µM*	-7%	nt	20µM*
O=C(NCc1ccc(F)cc1)C1CCCN1C(=O)Nc1cccc(F)c1 (stereo not drawn)	11%	5%	-8%	-21	-3%
